The test relates to HepG2. As to the kind of experiment: GSK_TCMDC: Percent inhibition of human HepG2 cell line. Test compounds present at 10uM. The test is classed as functional.
In the case of `CC(=O)Nc1ccc([N+](=O)[O-])c2c(Br)cccc12`, the Inhibition was determined as 0%.

`COc1ccc(Nc2ncc3c(-c4cccc(NC(=O)Cc5ccncc5)c4)c[nH]c3n2)cc1OC` returned an Inhibition of 23%.

In the case of `Cc1nc(C(=O)N2CCCC[C@H]2CNC(=O)c2ccc(-c3ccc(N4CCCC4=O)cc3C)cc2)c(-c2ccc(F)cc2)s1`, the Inhibition came to 6%.

In turn, `Br.CC1(C)NC(N)=NC(=N)N1OCCSc1ccc(Cl)c(Cl)c1` came in with an Inhibition of 65%.

For `COc1cccc(-c2ccc3ccnc(N)c3c2)c1.O=C(O)C(F)(F)F`, the Inhibition was found to be 40%.

Regarding `O=C(/C=C/c1ccc(Cl)c(Cl)c1)NCCCCCN1CCC(NC(=O)Nc2cc(Cl)cc(Cl)c2)CC1`, the Inhibition was determined as 98%.

The compound `CN1CCN(c2ccc(-c3cccc(NC(=O)c4cccc(Cl)c4)c3)nn2)CC1` had an Inhibition of 5%.

For `O=C(O)C(F)(F)F.c1ccc2[nH]c(-c3ccc(-c4ccc(CNCCc5ccncc5)cc4)s3)nc2c1`, the Inhibition is recorded as 28%.

As for `COc1ccc(NC(=O)c2ccc(Br)c(C)c2)cc1N1CCN(CCCc2c[nH]c3ccccc23)CC1`, the Inhibition is listed as 21%.

As for `Cl.Clc1ccc2c(NCCc3ccccc3)ccnc2c1`, the Inhibition worked out at 31%.

`Cc1cc(N[C@@H](CC(C)C)C(=O)NCc2cccs2)nc(NCCc2ccccc2)n1.O=C(O)C(F)(F)F` had an Inhibition of 1%.

Take `O=C(/C=C/c1ccc(Cl)c(Cl)c1)NCCCCCCN1CCN(C(=O)Nc2ccc(Cl)c(Cl)c2)CC1`: the Inhibition was determined as 23%.

With `COc1ccc2c(N/N=C/c3cccc([N+](=O)[O-])c3)ccnc2c1`, the Inhibition came to 0%.

Compound `COc1cc2ncnc(Nc3ccc(OCc4ccccc4)c(I)c3)c2cc1OC.Cl` yielded an Inhibition of 11%.

Take `O=C(NC1CCN(Cc2ccc3c(c2)OCCO3)CC1)c1ccc(-c2cccc(Cl)c2)s1.O=C(O)C(F)(F)F`: the Inhibition was determined as 46%.

Regarding `CCOc1ccc2[nH]c(C)cc(=NN=Cc3ccccc3)c2c1`, the Inhibition worked out at 5%.

The compound `O=C(NCCCCCN1CCC(c2ccc(O)cc2)CC1)c1ccc(-c2ccccc2)cc1` returned an Inhibition of 28%.

As for `COc1ccc2nc3cc(Cl)ccc3c(NCCCCCCNc3c4ccc(Cl)cc4nc4ccc(OC)cc34)c2c1.Cl.Cl.Cl.Cl`, the Inhibition was 20%.

`COc1ccc(NC(=O)Nc2ccc(-c3cccc(-c4nc5ccccc5[nH]4)c3)cc2)cc1`: the Inhibition was 44%.

Take `Cc1ccc2[nH]c(C)cc(=NN=Cc3cccc(F)c3)c2c1`: the Inhibition is 6%.

In the case of `Cc1cccc2nc(-c3ccc(-c4cccc(NC(=O)c5ccncc5)c4)cc3)[nH]c12`, the Inhibition is on record as 46%.

`COc1cccc(Nc2nc(N)c3ccccc3n2)c1.Cl` displayed an Inhibition of 18%.

The compound `CN(C)c1ccc(C=C2SC(=N)N(c3nccs3)C2=O)cc1` had an Inhibition of 38%.

On to `COc1ccccc1/C=C/C(=O)NCCC1CCN(CCCCCNC(=O)/C=C/c2ccc(Cl)c(Cl)c2)CC1`, for which the Inhibition is given as 34%.

Turning to `CC(=O)NC1=NC(C)(C)N(OCc2ccc(Cl)c(Cl)c2)C(NC(C)=O)=N1`, the Inhibition turned out to be 68%.

`Cc1cc(F)ccc1-c1nc(Nc2ccncc2)c2ccn(C)c2n1`: the Inhibition is listed as 9%.

`Nc1cc(-c2cccc(Cl)c2)nn1-c1ccnc2cc(Cl)ccc12` had an Inhibition of 0%.

`CCc1ccc(O)c(-c2cc(C(=O)Nc3cccnc3)[nH]n2)c1` registered an Inhibition of 0%.

Regarding `COc1cc(C2=NN(S(=O)(=O)c3c(C)cc(C)cc3C)CCCC2)ccc1Cl`, the Inhibition was determined as 9%.

With `O=C(c1cccc(-c2noc(C(F)(F)F)n2)c1)N1CCN(c2nsc3ccccc23)CC1`, the Inhibition is 18%.

`COc1ccccc1CCNc1nc(C)cc(N[C@@H](CC(C)C)C(=O)NCCc2ccccc2)n1.O=C(O)C(F)(F)F` gave an Inhibition of 12%.

Consider `COc1ccccc1/C=C/C(=O)N(C)C1CCN(CCCCCNC(=O)/C=C/c2ccc(Cl)c(Cl)c2)C1` (stereo not given), for which the Inhibition was 10%.

Turning to `CS(=O)(=O)c1cccc(-c2cnc(N)c3cc(-c4cccc(F)c4)ccc23)c1`, the Inhibition came to 45%.

Compound `CCN(CC)CCN(Cc1ccc(-c2ccc(Br)cc2)cc1)C(=O)Cn1c(CCc2cccc(F)c2F)nc(=O)c2ccccc21.O=C(O)C(O)C(O)C(=O)O` showed an Inhibition of 37%.

`CN1CCN(C(C(=O)NCc2cc(Cl)cc(Cl)c2)c2ccccc2-c2ccsc2)CC1` (stereo not given) displayed an Inhibition of 11%.

With `Cc1cc(-c2ccc(S(=O)(=O)Nc3cc4c(cc3OC(C)C)CCN(C)CC4)cc2)ccc1Cl.Cl`, the Inhibition worked out at 33%.

In turn, `CNC(=O)C(C)N(c1ccc(Cl)cc1)c1nc(C(C)(C)C)cs1` (stereo not given) registered an Inhibition of 0%.

`O=C(NC1CCC(N2CCC(c3nc4ccccc4s3)CC2)CC1)c1cc2ccccc2[nH]1` (stereo not given) gave an Inhibition of 23%.

`COc1cc2nc(NCc3ccccc3)nc(NCc3ccccc3)c2cc1OC` had an Inhibition of 66%.

With `O=C(CCC1CCCC1)N(Cc1ccc(-c2ccc(CNCCc3ccccc3)cc2)cc1)C1CCCNC1.O=C(O)C(F)(F)F` (stereo not given), the Inhibition amounted to 99%.

For orientation: Inhibition means the drop in the measured response relative to a control, in per cent.

(Values after ChEMBL document CHEMBL1157539, “Thousands of chemical starting points for antimalarial lead identification” (Nature, 2010).)
